# Assay outcomes deposited in PubChem BioAssay by National Center for Advancing Translational Sciences (NCATS).
# BAZ2B inh = qHTS Assay for Inhibitors of BAZ2B; Bromodomain adjacent to zinc finger domain protein 2B (Homo sapiens), Q9UIF8; AlphaScreen BAZ2B-H3K14Ac peptide displacement; Potency, µM (top dose mostly 114 µM), inactives show at the top dose activity change, negative = inhibition, hits mostly inhibitors; 4.4% of 360,000 active; AID 504333, 2011; further: potency means the concentration at half of the fitted maximal effect; on the % scale 0 is the no-effect control and ±100 the full control effect; nearly all actives have a fitted effect of over 60% in size
#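 AlphaScreen displacement of biotin-H3(5-23)K14Ac peptide (50 nM final) from BAZ2B (50 nM final) in PBS pH 7.4, 0.01% Tween-20; complex preformed 30 min RT, then compounds (top 110 uM) 30 min RT, beads 20 min dark.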
# Six1-Eya2 blk = qHTS Assay for Inhibitors of the Six1/Eya2 Interaction. AID 651725, 2012. 0.56% of 360,000 active. activity change, % (no concentration beside the values). AlphaScreen GST-Six1/His-Eya2 binding, biochemical; stronger effect = lower value; in the data active means activity change below about -65%; inconclusive means mostly about -30% to -63%; further: on the % scale 0 is the no-effect control and ±100 the full control effect
# Target sequence (O00167 whole entry, looked up): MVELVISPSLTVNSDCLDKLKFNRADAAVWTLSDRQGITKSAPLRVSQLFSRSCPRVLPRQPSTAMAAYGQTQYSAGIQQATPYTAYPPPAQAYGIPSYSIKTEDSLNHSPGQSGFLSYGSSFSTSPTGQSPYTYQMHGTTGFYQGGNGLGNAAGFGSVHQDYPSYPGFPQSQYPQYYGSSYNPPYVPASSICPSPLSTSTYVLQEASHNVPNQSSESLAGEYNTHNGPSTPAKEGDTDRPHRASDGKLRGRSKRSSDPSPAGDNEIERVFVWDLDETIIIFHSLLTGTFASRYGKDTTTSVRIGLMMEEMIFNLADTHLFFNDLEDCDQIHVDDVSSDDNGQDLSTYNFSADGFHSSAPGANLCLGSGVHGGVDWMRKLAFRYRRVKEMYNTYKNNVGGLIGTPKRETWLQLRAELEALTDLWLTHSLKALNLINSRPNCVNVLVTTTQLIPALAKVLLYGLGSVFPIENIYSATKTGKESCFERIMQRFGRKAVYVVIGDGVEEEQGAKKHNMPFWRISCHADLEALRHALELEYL
# Target sequence (Q15475 whole entry, looked up): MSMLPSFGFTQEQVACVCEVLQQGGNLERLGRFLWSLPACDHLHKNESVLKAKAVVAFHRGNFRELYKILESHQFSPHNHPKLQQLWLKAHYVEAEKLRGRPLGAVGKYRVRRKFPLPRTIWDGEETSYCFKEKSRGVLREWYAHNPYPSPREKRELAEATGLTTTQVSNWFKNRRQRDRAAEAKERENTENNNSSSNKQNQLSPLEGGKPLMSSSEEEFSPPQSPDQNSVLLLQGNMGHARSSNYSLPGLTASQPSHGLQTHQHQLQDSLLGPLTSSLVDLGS
#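 AlphaScreen with GST-Six1 and His-Eya2 (5X mix: 250 nM and 500 nM), glutathione donor and nickel acceptor beads; buffer 50 mM Tris pH 8.0, 300 mM NaCl, 1 mM TCEP; 1 h at 37 C in the dark.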
# G9a block = qHTS Assay for Inhibitors of Histone Lysine Methyltransferase G9a. AID 504332, 2011. Histone-lysine N-methyltransferase EHMT2 (Homo sapiens), Q96KQ7. G9a H3K9 monomethylation, AlphaScreen, 2 h. 8.8% of 350,000 active. Potency, µM (series often up to 102 µM), for the others: top-dose activity, negative = inhibition, usual class: inhibitors; further: potency means the concentration at half of the fitted maximal effect; on the % scale 0 is the no-effect control and ±100 the full control effect; nearly all actives have a fitted effect of over 75% in size
#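 AlphaScreen read-out: biotin-H3K9 peptide (500 nM) methylation by 20 nM enzyme with 20 uM SAM, 2 h at room temperature after 15 min compound preincubation; anti-monomethyl H3K9 antibody plus donor/acceptor beads, 10 min dark.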
# JMJD2A Tudor inh = qHTS Assay for Inhibitors of JMJD2A-Tudor Domain; Lysine-specific demethylase 4A (Homo sapiens), O75164; AlphaScreen JMJD2A-Tudor / H3K4me3 peptide binding; Potency, µM (doses to about 114 µM), for the others: top-dose activity change, negative = inhibition, most hits filed as inhibitors; 4.4% of 390,000 active; further: potency means the concentration at half of the fitted maximal effect; on the % scale 0 is the no-effect control and ±100 the full control effect; nearly all actives have a fitted effect of over 50% in size
# CtBP-E1A inh = qHTS Assay for Inhibitors of the CtBP/E1A Interaction; CtBP / adenovirus E1A interaction (AlphaScreen); AlphaScreen GST-E1A/His-CtBP binding, 1536-well; stronger effect = lower value; activity change, % (no concentration beside the values); 0.49% of 340,000 active; AID 651724, 2012; in the data active means activity change below about -65%; inconclusive means mostly about -30% to -63%; further: on the % scale 0 is the no-effect control and ±100 the full control effect
#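 Homogeneous bead-based format: GST-tagged E1A captured on glutathione donor beads, His-tagged CtBP on nickel acceptor beads; compounds precede bead addition by 2 h at 37 °C.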
# HP1b binding inh = HTS for Inhibitors of HP1-beta Chromodomain Interactions with Methylated Histone Tails; Chromobox protein homolog 1 (Homo sapiens), P83916; AlphaScreen HP1-beta / biotin-H3K9me3 peptide binding; Potency, µM (highest dose often 114 µM), inactives show at the highest dose activity change, negative = inhibition, hits mostly inhibitors; 0.56% of 390,000 active; AID 540317, 2011; further: potency means the concentration at half of the fitted maximal effect; nearly all actives have a fitted effect of over 70% in size
#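 HP1-beta protein (50 nM final) preincubated 30 min at room temperature with biotinylated H3(1-18)K9me3 peptide (50 nM) in PBS pH 7.4, 0.01% Tween-20, then compound added for 30 min. AlphaScreen streptavidin donor/nickel chelate acceptor beads (10 ug/mL final), 30 min dark, luminescence read.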
# * hit, by the source's call; ? = inconclusive; / = no result shown; ! = not confirmed by another sample; [ ] = remark or other dose. The list is not random: actives were taken first. Their share in the collection is about 10%. Unless noted, the call rests on the fitted dose curve; in most records, active means well fitted inhibition curve with a large enough effect; inconclusive means small, poorly fitted or top-dose-only effect; inactive means no such curve, though single readings can be large or run the other way.
SMILES,BAZ2B inh,Six1-Eya2 blk,G9a block,JMJD2A Tudor inh,CtBP-E1A inh,HP1b binding inh
CCOc1ccc(NC(=O)C/C(C)=N/NC(=O)c2cnccn2)cc1,?,-16,6%[0.501 µM],-1%,-10,33%
COC(=O)C1C2OC(C(Br)C2Br)C1C(=O)OC (centres undefined),/,-2,/,/,4,/
COC(=O)c1cc(C(=O)OC)n(Cc2ccc(C)cc2)c1C,?,-2,50µM*,-17%,13,26%
CCC(=O)Nc1ccc(CC)cc1-c1nc2ccccc2n(CC(=O)Nc2cccc(OC)c2)c1=O,-2%,/,-26%[59 µM],-8%,/,29%
COc1ccc(N)c2c1C(=O)c1ccccc1C2=O,32µM*,-11,25µM*,45µM*,?,45µM*
CCN1/C(=C/c2ccc3cc(C)ccc3[n+]2CC)Sc2ccccc21,45µM*,?,7.9µM*,-43%,/,?
CCN(CC)c1ccc(NC(=O)Nc2cccc3ccccc23)cc1,?,-24,3.2µM*,-24%,7,-10%
Cc1cccc(NC(=O)CCN2C(=O)c3ccccc3S2(=O)=O)c1C,51%,3,/,-6%,7,20%
CCOC(=O)N1CCN(C(=S)NC(=O)c2ccnn2C)CC1,-28%,1,20µM*,?,1,-11%
CCN1C(=O)/C(=C2\C=Cc3ccccc3N2CC)SC1=S,8.9µM*,?,?,2.8µM*,?,3.2µM*
Cc1ccccc1C(=O)Nc1nnc(S(=O)(=O)N2CCCCCC2)s1,22µM*!,9,14µM*,40µM*!,-12,?
Cc1cccnc1NC(=S)NCc1ccco1,?,5,2.5µM*,-26%,-6,12%
Cc1ccc(Cl)cc1N1CCN(S(=O)(=O)c2ccc3[nH]c4c(c3c2)CCCCC4)CC1,1%[57.1 µM],/,?,?,/,-23%
Cc1ccc(NC(=O)CN2C(=O)S/C(=C\c3cccn3C)C2=O)cc1,-4%,-2,18%,-3%,13,22%
Cc1ccc2[nH]c(-c3cccc(N)c3)cc2c1,50µM*,2,50µM*,?,-5,?
O=C(NC1CC1)C1=C[C@@H](c2c[nH]c3ccccc23)C[C@@H](OCCCCO)O1,6%,-4,7%[12.7 µM],-13%,-16,12%
CCC(C)OC(=O)C1=C(C)NC2=C(C(=O)C(C(=O)OC)C(C)C2)C1c1ccc(N(C)C)cc1 (centres undefined),?,?,5µM*,18µM*,?,?
CC(C)=CCC[C@H](C)C[C@@H]1CC2=C(C(=O)OC(C)(C)O2)[C@H](c2ccc(Cl)cc2)O1,/,4,/,/,9,/
O=S(=O)(Nc1ccc(-n2cnnn2)cc1)c1cccs1,-6%,12,?,-7%,29,61%
CCOC(=O)NNC1CC(=O)N(c2ccccc2)C1=O (centres undefined),0%,7,?,-12%,-4,14%
Nc1cc(C(F)(F)F)ccc1NCCc1ccccn1,?,0,-18%,?,-7,?
O=C(NCc1ccccn1)c1ccc(/C=N/O)nc1,45µM*,?,-5%,18µM*,?,23%
Cc1ccc(S(=O)(=O)N2CCCCC2)cc1NC(=O)CNc1ccc(C(F)(F)F)cc1,7%,4,56µM*,-27%,-1,7%
O=C1C2C(c3ccccc3)C=CC(c3ccccc3)C2C(=O)N1c1ccccn1 (centres undefined),-16%,4,-45%,-15%,3,27%
CCC(c1nnnn1Cc1ccccc1)N1CCN(C(=O)c2ccco2)CC1 (centres undefined),15%,-4,79µM*,17%,5,24%
SMILES,BAZ2B inh,Six1-Eya2 blk,G9a block,JMJD2A Tudor inh,CtBP-E1A inh,HP1b binding inh
CN(C)S(=O)(=O)c1cccc(NC(=O)c2cccc(S(=O)(=O)N3CCCCC3)c2)c1,3%,4,50µM*,-21%,-11,16%
COc1cc(NC(=O)c2cnc(N)s2)cc(C(=O)Nc2cccc(C(F)(F)F)c2)c1,20µM*,0,?,32µM*,-5,-14%
COc1ccccc1N1CCN(CC(=O)c2ccc3ccn(C(C)=O)c3c2)CC1,-11%,-2,11µM*,-27%,-12,41%
O=C1C2=C(Nc3ccccc3SC2c2ccc(Cl)c(Cl)c2)c2ccccc21 (centres undefined),/,/,13µM*,8.9µM*,/,?
CN(C(=O)COC(=O)CSc1ccc([N+](=O)[O-])cc1)C1CCS(=O)(=O)C1 (centres undefined),10%,8,50µM*,-17%,-5,3%
CC(=O)Nc1cc(-c2cccc(F)c2)cn2c(-c3ccccc3)cnc12,/,-5,/,/,1,/
CCN(CC)c1ccc(NC(=O)CCCCC(=O)Nc2ccc(N(CC)CC)cc2)cc1,/,-1,/,-31%,/,8%
Cc1cc(Cl)c(S(=O)(=O)N2CCN(c3ccccc3)CC2)cc1OCC(N)=O,8%,0,16%[59 µM],-8%[11.4 µM],-3,46%
COc1ccc(C(=O)CC(=O)C(=O)Nc2cccc(F)c2)cc1,4%,1,-8%,-26%,-3,17%
Cc1ccc2nc3c(cc(C(N)=S)c(=N)n3CCCOC(C)C)c(=O)n2c1,-7%,-8,22µM*,?,-4,?
COc1cc(OC)cc(C(=O)NC(=S)Nc2ccc(Cl)c(C(=O)O)c2)c1,?,-3,45µM*,89µM*,-9,7%
CN(C=O)CP(=O)(O)CN1CCCCC1,-1%[57.1 µM],/,-12%[12.7 µM],/,/,/
Cc1ccc(/C=C/C(=O)Nc2cc(=O)n(C)c(=O)n2C)o1,-5%,-15,4µM*,?,0,-29%
COc1ccc(NC(=S)NCCc2c[nH]c3ccccc23)cc1,45µM*,-3,32%[59 µM],-33%,-7,-25%
COc1ccc(CN2CCNC(=O)C2CC(=O)N(C)Cc2nccs2)c(OC)c1 (centres undefined),-11%[57.1 µM],3,3%,-32%,-1,17%
O=C(O)CSc1ccc(Oc2ccc(SCC(=O)O)cc2)cc1,-9%,7,/,-10%,0,26%
O=C(CCS(=O)(=O)c1cc(Br)cc2c1N(C(=O)C1CC1)CC2)N1CCN(c2cccc(Cl)c2)CC1,-2%,/,?,-20%,/,3%
O=C1Nc2ccccc2SC1c1ccccc1 (centres undefined),-7%,-2,-8%[0.501 µM],-22%,/,31%
